In publication PMC5700166:

How the values were obtained:
[1] = target: T1, GST-Nv-NF-kB (Ser allele) (Nematostella vectensis, UniProt A7UNT2 2-411); experiment: protein-binding microarray (PBM); PBM: ~300 nM protein, 6 mM HEPES pH 7.8, 80 mM KCl, 0.5 mM EDTA, 0.5 mM EGTA, 6% glycerol, 35 ng/ul poly-dIdC, 1% milk, 1 h, room temperature; Ap Aiptasia and Nv Nematostella (sea anemones) / Co Capsaspora / Aq Amphimedon (sponge) / Dm Drosophila / Hu human; RHD is the Rel homology domain; high values mean tight binding; settings: dsDNA, one strand shown
T1 sequence: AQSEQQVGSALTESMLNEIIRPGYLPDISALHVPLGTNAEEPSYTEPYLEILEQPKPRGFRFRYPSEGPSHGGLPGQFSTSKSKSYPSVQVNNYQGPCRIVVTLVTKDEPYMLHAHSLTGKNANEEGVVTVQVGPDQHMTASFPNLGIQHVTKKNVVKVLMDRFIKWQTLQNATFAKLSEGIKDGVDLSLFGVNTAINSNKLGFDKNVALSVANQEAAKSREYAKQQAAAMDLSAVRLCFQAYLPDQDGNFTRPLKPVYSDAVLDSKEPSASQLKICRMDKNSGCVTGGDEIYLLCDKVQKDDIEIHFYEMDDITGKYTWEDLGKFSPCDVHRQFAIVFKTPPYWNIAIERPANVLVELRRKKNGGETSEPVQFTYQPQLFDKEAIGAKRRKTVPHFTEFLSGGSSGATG

GST-Hu-p50 = GST-Hu-p50 (Homo sapiens, UniProt P19838 7-356); experiment: as above; settings: dsDNA, one strand shown
GST-Hu-p50, sequence (P19838 7-356): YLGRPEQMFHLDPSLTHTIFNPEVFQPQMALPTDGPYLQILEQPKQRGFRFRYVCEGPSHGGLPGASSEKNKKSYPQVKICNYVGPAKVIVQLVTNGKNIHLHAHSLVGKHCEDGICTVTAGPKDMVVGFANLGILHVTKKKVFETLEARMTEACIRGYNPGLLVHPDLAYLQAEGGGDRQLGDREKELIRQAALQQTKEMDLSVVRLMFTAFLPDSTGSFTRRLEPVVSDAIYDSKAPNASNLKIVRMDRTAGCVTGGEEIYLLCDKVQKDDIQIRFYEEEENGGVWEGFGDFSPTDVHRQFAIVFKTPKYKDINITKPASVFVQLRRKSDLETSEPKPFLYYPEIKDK

Sequence	binding signal [1]	binding signal (GST-Hu-p50)
CCGATTAACATCAGGGGACGGGATGATGTTAATCGGGTCTTGATTCGCTTGACGCTGCTG	3.93 z-score	3.73 z-score
CCGATTAACATCAGGGGGGTACATGATGTTAATCGGGTCTTGATTCGCTTGACGCTGCTG	3.54 z-score	2.93 z-score
CCGATTAACATCAAATATACCCATGATGTTAATCGGGTCTTGATTCGCTTGACGCTGCTG	1.7 z-score	1.83 z-score
CCGATTAACATCAGGAGTCCCCATGATGTTAATCGGGTCTTGATTCGCTTGACGCTGCTG	4.11 z-score	4.86 z-score
CCGATTAACATCAGGGAAAAGAATGATGTTAATCGGGTCTTGATTCGCTTGACGCTGCTG	4.96 z-score	2.53 z-score
CCGATTAACATCAAAAGAATCCCTGATGTTAATCGGGTCTTGATTCGCTTGACGCTGCTG	2.43 z-score	3.14 z-score
CCGATTAACATCAGGCTTTCCCATGATGTTAATCGGGTCTTGATTCGCTTGACGCTGCTG	1.98 z-score	1.36 z-score
CCGATTAACATCACGGTACGGGGTGATGTTAATCGGGTCTTGATTCGCTTGACGCTGCTG	1.3 z-score	1.71 z-score
CCGATTAACATCAGGGGACTATATGATGTTAATCGGGTCTTGATTCGCTTGACGCTGCTG	4.77 z-score	4.35 z-score
CCGATTAACATCACGGAAGTCCCTGATGTTAATCGGGTCTTGATTCGCTTGACGCTGCTG	5.32 z-score	4.43 z-score
CCGATTAACATCAACTTTCCCAGTGATGTTAATCGGGTCTTGATTCGCTTGACGCTGCTG	1.7 z-score	1.59 z-score
CCGATTAACATCAGGGAAATATATGATGTTAATCGGGTCTTGATTCGCTTGACGCTGCTG	5.62 z-score	4.03 z-score
CCGATTAACATCAGGAATACCCATGATGTTAATCGGGTCTTGATTCGCTTGACGCTGCTG	3.36 z-score	3.18 z-score
CCGATTAACATCAGGGGGAGTGATGATGTTAATCGGGTCTTGATTCGCTTGACGCTGCTG	4.81 z-score	4.48 z-score
CCGATTAACATCACTTTCCCAAATGATGTTAATCGGGTCTTGATTCGCTTGACGCTGCTG	3.07 z-score	1.67 z-score
CCGATTAACATCAGGAGGCCCCCTGATGTTAATCGGGTCTTGATTCGCTTGACGCTGCTG	1.79 z-score	2.78 z-score
CCGATTAACATCAAGTCCCCCAATGATGTTAATCGGGTCTTGATTCGCTTGACGCTGCTG	3.54 z-score	4.25 z-score
CCGATTAACATCAGAGTTTCCCATGATGTTAATCGGGTCTTGATTCGCTTGACGCTGCTG	3.14 z-score	2.22 z-score
CCGATTAACATCAGGGGGGGTCATGATGTTAATCGGGTCTTGATTCGCTTGACGCTGCTG	1.92 z-score	3.32 z-score
CCGATTAACATCAGGGAAACTCATGATGTTAATCGGGTCTTGATTCGCTTGACGCTGCTG	4.62 z-score	3.13 z-score
CCGATTAACATCATAAGCGGGGATGATGTTAATCGGGTCTTGATTCGCTTGACGCTGCTG	3.83 z-score	3.66 z-score
CCGATTAACATCAGGGAGCTACCTGATGTTAATCGGGTCTTGATTCGCTTGACGCTGCTG	1.68 z-score	1.35 z-score
CCGATTAACATCAGGTAACTACCTGATGTTAATCGGGTCTTGATTCGCTTGACGCTGCTG	1.88 z-score	1.3 z-score
CCGATTAACATCAGGGATAACCCTGATGTTAATCGGGTCTTGATTCGCTTGACGCTGCTG	1.1 z-score	2.62 z-score
CCGATTAACATCAAACTCTCCCCTGATGTTAATCGGGTCTTGATTCGCTTGACGCTGCTG	4.93 z-score	4.08 z-score

Sequence	binding signal [1]	binding signal (GST-Hu-p50)
CCGATTAACATCAGGGAATCAGATGATGTTAATCGGGTCTTGATTCGCTTGACGCTGCTG	2.02 z-score	1.19 z-score
CCGATTAACATCACAATACCCCCTGATGTTAATCGGGTCTTGATTCGCTTGACGCTGCTG	5.97 z-score	4.87 z-score
CCGATTAACATCAGGACCGTCCCTGATGTTAATCGGGTCTTGATTCGCTTGACGCTGCTG	1.36 z-score	2.66 z-score
CCGATTAACATCAAAAAACCGTTTGATGTTAATCGGGTCTTGATTCGCTTGACGCTGCTG	2.22 z-score	1.52 z-score
CCGATTAACATCAGGAACCTCCCTGATGTTAATCGGGTCTTGATTCGCTTGACGCTGCTG	1.05 z-score	1.22 z-score
CCGATTAACATCAGGGAATGCACTGATGTTAATCGGGTCTTGATTCGCTTGACGCTGCTG	2.1 z-score	2.28 z-score
CCGATTAACATCAGGGACAACCCTGATGTTAATCGGGTCTTGATTCGCTTGACGCTGCTG	3.39 z-score	2.91 z-score
CCGATTAACATCAGGACGTTCCCTGATGTTAATCGGGTCTTGATTCGCTTGACGCTGCTG	1.14 z-score	1.71 z-score
CCGATTAACATCAGGGAACTACCTGATGTTAATCGGGTCTTGATTCGCTTGACGCTGCTG	4.46 z-score	3.92 z-score
CCGATTAACATCAAGGGATTTTCTGATGTTAATCGGGTCTTGATTCGCTTGACGCTGCTG	5.14 z-score	4.49 z-score
CCGATTAACATCAGGGTAAAACCTGATGTTAATCGGGTCTTGATTCGCTTGACGCTGCTG	3.53 z-score	2.56 z-score
CCGATTAACATCAGAAAATTACCTGATGTTAATCGGGTCTTGATTCGCTTGACGCTGCTG	5.7 z-score	4.34 z-score
CCGATTAACATCAGGGTTTTCCATGATGTTAATCGGGTCTTGATTCGCTTGACGCTGCTG	1.68 z-score	2.46 z-score
CCGATTAACATCAGATTTTTCCCTGATGTTAATCGGGTCTTGATTCGCTTGACGCTGCTG	6.27 z-score	3.71 z-score
CCGATTAACATCACGGCTTTCCCTGATGTTAATCGGGTCTTGATTCGCTTGACGCTGCTG	3.48 z-score	2.19 z-score
CCGATTAACATCAAAACAATCCCTGATGTTAATCGGGTCTTGATTCGCTTGACGCTGCTG	1.53 z-score	2.64 z-score
CCGATTAACATCAAAAACACCCCTGATGTTAATCGGGTCTTGATTCGCTTGACGCTGCTG	3.89 z-score	4.99 z-score
CCGATTAACATCAAGTACCCCCATGATGTTAATCGGGTCTTGATTCGCTTGACGCTGCTG	3.01 z-score	2.36 z-score
CCGATTAACATCACGGGGGGGACTGATGTTAATCGGGTCTTGATTCGCTTGACGCTGCTG	4.38 z-score	4.37 z-score
CCGATTAACATCAGGGATTACCATGATGTTAATCGGGTCTTGATTCGCTTGACGCTGCTG	2.16 z-score	1.76 z-score
CCGATTAACATCACGGGAAACCCTGATGTTAATCGGGTCTTGATTCGCTTGACGCTGCTG	3.35 z-score	2.62 z-score
CCGATTAACATCAGGGAAAATGATGATGTTAATCGGGTCTTGATTCGCTTGACGCTGCTG	6.52 z-score	2.44 z-score
CCGATTAACATCAAATTTTCCCATGATGTTAATCGGGTCTTGATTCGCTTGACGCTGCTG	6.42 z-score	4.19 z-score
CCGATTAACATCAGGGGGTCTACTGATGTTAATCGGGTCTTGATTCGCTTGACGCTGCTG	2.55 z-score	3.36 z-score
CCGATTAACATCAAGCATCCCCCTGATGTTAATCGGGTCTTGATTCGCTTGACGCTGCTG	5.87 z-score	4.97 z-score

Sequence	binding signal [1]	binding signal (GST-Hu-p50)
CCGATTAACATCACGGGAATTTCTGATGTTAATCGGGTCTTGATTCGCTTGACGCTGCTG	6.48 z-score	4.6 z-score
CCGATTAACATCAGGAGTCTCCCTGATGTTAATCGGGTCTTGATTCGCTTGACGCTGCTG	1.4 z-score	1.4 z-score
CCGATTAACATCAAGGGTTTTCCTGATGTTAATCGGGTCTTGATTCGCTTGACGCTGCTG	2.41 z-score	2.92 z-score
CCGATTAACATCACAAATTCCCATGATGTTAATCGGGTCTTGATTCGCTTGACGCTGCTG	4.59 z-score	3.86 z-score
CCGATTAACATCATAGTCCCATGTGATGTTAATCGGGTCTTGATTCGCTTGACGCTGCTG	1.82 z-score	1.34 z-score
CCGATTAACATCAGGACTTTACCTGATGTTAATCGGGTCTTGATTCGCTTGACGCTGCTG	2.66 z-score	2.67 z-score
CCGATTAACATCAACGGGAATTCTGATGTTAATCGGGTCTTGATTCGCTTGACGCTGCTG	5.37 z-score	3.82 z-score
CCGATTAACATCAAGGTAATCCCTGATGTTAATCGGGTCTTGATTCGCTTGACGCTGCTG	2.34 z-score	1.4 z-score
CCGATTAACATCACCCCTCCCCGTGATGTTAATCGGGTCTTGATTCGCTTGACGCTGCTG	3.23 z-score	3.01 z-score
CCGATTAACATCAAGCAACCCCCTGATGTTAATCGGGTCTTGATTCGCTTGACGCTGCTG	3.95 z-score	4.45 z-score
CCGATTAACATCAGGAGATTCCCTGATGTTAATCGGGTCTTGATTCGCTTGACGCTGCTG	4.04 z-score	4.59 z-score
CCGATTAACATCATGATGGGAAATGATGTTAATCGGGTCTTGATTCGCTTGACGCTGCTG	1.98 z-score	2.02 z-score
CCGATTAACATCAAATACTTCCCTGATGTTAATCGGGTCTTGATTCGCTTGACGCTGCTG	3.4 z-score	1.98 z-score
CCGATTAACATCACCCACGAGGGTGATGTTAATCGGGTCTTGATTCGCTTGACGCTGCTG	1.02 z-score	2.01 z-score
CCGATTAACATCACGGAGTCCCCTGATGTTAATCGGGTCTTGATTCGCTTGACGCTGCTG	4.71 z-score	5.13 z-score
CCGATTAACATCAGGTATTTTTATGATGTTAATCGGGTCTTGATTCGCTTGACGCTGCTG	3.43 z-score	3.11 z-score
CCGATTAACATCAGGAACGCCCCTGATGTTAATCGGGTCTTGATTCGCTTGACGCTGCTG	1.92 z-score	3 z-score
CCGATTAACATCAAGCGTTTCCCTGATGTTAATCGGGTCTTGATTCGCTTGACGCTGCTG	3.6 z-score	1.47 z-score
CCGATTAACATCACCTTCCCCCCTGATGTTAATCGGGTCTTGATTCGCTTGACGCTGCTG	5.23 z-score	4.59 z-score
CCGATTAACATCACCCAGGGAAATGATGTTAATCGGGTCTTGATTCGCTTGACGCTGCTG	1.97 z-score	2.01 z-score
CCGATTAACATCACATTGTCCCCTGATGTTAATCGGGTCTTGATTCGCTTGACGCTGCTG	5.06 z-score	3.52 z-score
CCGATTAACATCAGGAGTTTCCCTGATGTTAATCGGGTCTTGATTCGCTTGACGCTGCTG	4.67 z-score	4.81 z-score
CCGATTAACATCACAGGGAATTCTGATGTTAATCGGGTCTTGATTCGCTTGACGCTGCTG	4.96 z-score	4.29 z-score
